In all, about 230,000 compounds went through this assay and fewer than 10 were called active. Calls follow the shape of the dose curve; as a rule, active = well fitted curve in the direction sought with a large enough effect; inconclusive = small, poorly fitted or top-dose-only effect, or effect the other way, or another doubt; inactive = no such curve, though single readings can be large or run the other way. Only a sample is shown.

Alpha-galactosidase A (Homo sapiens), sequence (P06280 whole entry, looked up): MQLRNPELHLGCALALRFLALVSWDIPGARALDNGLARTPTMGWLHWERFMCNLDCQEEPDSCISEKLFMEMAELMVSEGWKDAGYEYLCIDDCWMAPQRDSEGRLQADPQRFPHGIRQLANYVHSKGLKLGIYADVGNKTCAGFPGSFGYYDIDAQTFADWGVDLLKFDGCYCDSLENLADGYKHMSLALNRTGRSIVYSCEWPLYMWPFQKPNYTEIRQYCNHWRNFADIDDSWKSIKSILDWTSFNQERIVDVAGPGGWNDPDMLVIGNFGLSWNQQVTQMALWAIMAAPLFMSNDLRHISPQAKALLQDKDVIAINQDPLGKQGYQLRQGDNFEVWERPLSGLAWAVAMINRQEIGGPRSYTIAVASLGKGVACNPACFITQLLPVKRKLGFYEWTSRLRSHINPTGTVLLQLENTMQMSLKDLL

For the test, the target named is Alpha-galactosidase A (Homo sapiens) (UniProt P06280). Nature of the test: qHTS Assay for Inhibitors of Human alpha-Galactosidase at pH 4.5. The conditions noted are these: purified enzyme, 4-MU-alpha-Gal fluorescence; series mostly up to 105 µM. An excerpt:
NIH Chemical Genomics Center [NCGC]
NIH Molecular Libraries Probe Production centers Network [MLPCN]
Assay Submitter (PI): Wei Zheng
Alpha-galactosidase is a homodimeric glycoprotein that hydrolyzes the terminal alpha-galactosyl moieties from glycolipids and glycoproteins. Deficiency of this enzyme results in Fabry Disease with progressive accumulation of globotriaosylceramide and other glycosphingolipids in vascular endothelial cells that causes renal failure, myocardial infarction and stroke, and premature death in patients. It has been reported that the improper folding and trafficking of alpha-galactosidase resulting from the genetic mutations may account for a significant numbers of Fabry patients. […] We optimized this alpha-galactosidase assay in 1536-well plate format for identifying the novel small molecule inhibitors with the structures other than the sugar analogs in order to develop the new pharmacological chaperones. Although this assay has the same protocol as PubChem AID 992, this is a separate project and, therefore, is published as a separate assay
NCGC Assay Protocol Summary:
This is a fluorogenic enzyme assay with 4-Methylumbelliferyl alpha-D-galactopyranoside as the substrate and human […] as the enzyme preparation. Upon the hydrolysis of this fluorogenic substrate, the resulting product, […]. 4-Methyllumbelliferone, can be excited at 365 nm and emits at 440 nm. This fluorescence which can be detected by a standard fluorescence plate reader. Data were normalized to the controls for basal activity (without enzyme) and 100% activity (with enzyme). In the AC50 values were determined from concentration-response data modeled with the standard Hill equation.
Assay buffer: 50 mM citric acid (titrated with potassium phosphate to pH 4.5), 0.005% Tween-20, pH 4.5. (pH 4.5 is an optimal condition for this enzyme assay)
1536-well assay protocol for the human alpha-galactosidase:
(1) Add 2 ul/well of enzyme (12 nM final)
(2) Add 23 nL compounds in DMSO solution. The final titration was 0.7 nM to 77 uM.
(3) Add 1 ul of substrate (400 uM final)
(4) Incubate at room temperature for 20 min.
(5) Add 2 ul stop solution (1M NaOH and 1M Glycine mixture, pH 10)
(6) Detect the assay plate in a ViewLux plate reader (PerkinElmer) with Ex=365 nm and Em=440nm.
Keywords: MLSMR, MLPCN, NIH Roadmap, qHTS, NCGC, : Alpha-galactosidase, Fabry Disease, pharmacological chaperone, chaperone therapy
Consider `O=C(Nc1ccc(Br)cn1)C1CCN(S(=O)(=O)c2cccs2)CC1`, for which the activity change, negative = inhibition result was “inactive”.
The entry for `Cc1c(/C=N\NC(=O)c2cc3ccccc3o2)c2ccccc2n1C` is “inactive”; for `Nc1cccc(S(=O)(=O)Nc2ccc(SC(F)F)cc2)c1` it is “inactive”.
The entry for `COc1ccc(-n2cc(CNC3CCOCC3)c(-c3cccc(F)c3)n2)cc1` is “inactive”; for `Cc1cc(NC(=O)CSCc2nc(-c3cccc(Cl)c3)oc2C)no1` it is “inactive”; for `CCCCC/C=C\C[C@H](O)/C=C/C=C/C=C/[C@@H](O)CCCC(=O)O` it is “inactive”.
As for `N#CCSc1nn(-c2ccc(F)cc2)c(=S)s1`, the activity change, negative = inhibition entry is “inactive”.
The value for `Cc1nnc(NC(=O)CCC(=O)N2CCC(C)CC2)s1` was “inactive”; that for `CCCNC(=O)c1c(Cl)cnn1-c1ccc(C)cc1` was “inactive”.
The entry for `COC(=O)C/C=C/[C@@H](C)[C@H](NC(=O)OCC(Cl)(Cl)Cl)c1ccccc1` is “inactive”; for `CC1(OC(=O)c2ccc(Cl)nc2)C(=O)Cc2cc(-c3ccsc3)ncc2C1=O` (stereo not drawn) it is “inactive”.
For the compound `CC(=O)c1ccc(N2CCN(CC(=O)Nc3ccccc3N3CCOCC3)CC2)cc1`, the activity change, negative = inhibition result was “inactive”.
The entry for `CCCc1ccc(OCc2ccc(C(=O)N/N=C/c3cccc([N+](=O)[O-])c3)o2)c(OC)c1` is “inactive”.
Take `C/C=C1\C2C=C(C)CC1(N)c1ccc(=O)[nH]c1C2` (stereo not drawn): the activity change, negative = inhibition result is “inactive”.
The value for `CCOC(=O)C1=C(O)/C(=C/c2cc(C)n(-c3ccccc3)c2C)N=C1C` was “inactive”.
The entry for `CC[C@H](C)[C@@H](NC(=O)O[C@@H]1C(=O)c2cc(OC)ccc2O[C@H]1c1cccc(OC)c1)C(=O)OC` is “inactive”; for `Cc1cc(C)cc(C(=O)NCC(=O)OCC(=O)N2CCCCC2)c1` it is “inactive”.
With `O=C(CN1CCCCCC1)NCCN1C(=O)S/C(=C\c2ccccc2Cl)C1=O`, the activity change, negative = inhibition entry was “inactive”.
As to `Cc1ccccc1-c1ccc(C(=O)O)s1`, the activity change, negative = inhibition entry was “inactive”.
Regarding `Cc1nc(-c2ccccc2)sc1-c1nnc(C2CC2)o1`, the activity change, negative = inhibition result is “inactive”.
The value for `O=c1c(O)c(Br)ccc2c(Br)c(O)c(O)c(O)c12` was “inactive”.
The entry for `O=C(CSc1nc2ccccc2o1)N/N=C/c1ccccc1C(=O)O` is “inactive”.
The value for `COc1cc(/C=C(/NC(=O)c2ccccc2)C(=O)Nc2cccc(O)c2)c([N+](=O)[O-])cc1OC` was “inactive”; that for `CN(CCc1cnn(C)c1)Cc1cn(C)nc1-c1ccccc1F` was “inactive”.
Regarding `CC1=C2[C@@H](O)[C@H]([C@@H](C)C(=O)NCCC(C)C)CC[C@@]2(C)C=CC1=O`, the activity change, negative = inhibition entry is “inactive”.
As to `CC/C=C\C/C=C\C/C=C\C/C=C\C/C=C\C/C=C\CCC(=O)NC(C)C(=O)O` (stereo not drawn), the activity change, negative = inhibition entry was “inactive”.
The value for `CCn1c(COc2c(C)cccc2C)nnc1SCc1nc2ccccc2c(=O)[nH]1` was “inactive”; that for `Cc1ccnc(NC(=O)CCC(=O)N(CC(=O)NCc2ccccc2)Cc2ccco2)c1` was “inactive”.

These data come from PubChem BioAssay AID1467 (National Center for Advancing Translational Sciences (NCATS), 2008).
